Screens deposited in PubChem BioAssay by National Center for Advancing Translational Sciences (NCATS).
IL1B secr inh = blocks inflammasome-driven IL-1 beta release. THP-1 LPS/ATP IL-1B secretion, AlphaLISA, 16 h; hits give low values. activity change, % at 57.5 µM. hit rate 4.7% among 360,000. AID 743279; in the data active = activity change below about -50%; inconclusive = mostly about -30% to -49%
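THP-1 cells pretreated 1 hr with compounds (up to 57.5 uM final), then stimulated with LPS (250 ng/mL final) plus ATP (1.25 mM final); secreted IL-1B measured by AlphaLISA after 16 hr, decreased signal indicating inhibition.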
TDP1 cell noCPT = qHTS for Inhibitors of human tyrosyl-DNA phosphodiesterase 1 (TDP1): qHTS in cells in absence of CPT | DT40 Tdp1-/- hTDP1 cells, no CPT, ATP luminescence, 48 h | Potency, µM (highest dose often 46.2 µM), for the others: top-dose activity change, negative = growth inhibition, usual class: inhibitors | hit rate 15% among 420,000; note: potency is the fitted concentration of half-maximal effect; nearly all actives have a fitted effect of over 55% in size
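Growth of hTDP1-complemented DT40 Tdp1-knockout cells is measured by ATP luminescence after at least 48 hr compound exposure at 37 °C, with DMSO substituting for the 20 nM CPT used in the parallel screen.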
Gal4-VP16 FLuc = counter-screen for ROR gamma inhibitors: Gal4-VP16 reporter. Drosophila S2 Gal4-VP16 UAS-luciferase, luminescence, 20 h. Potency, µM (titrated, usually from 53.6 µM), without a hit: top-dose activity, negative = inhibition, usual class: inhibitors. hit rate 3.5% among 310,000. AID 2546;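 note: Gal4-VP16 expression switched on by copper sulfate through the metallothionein promoter; potency is the fitted concentration of half-maximal effect; nearly all actives have a fitted effect of over 50% in size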
RORgamma inh = blocks mouse ROR gamma transcriptional activity; P51450; Drosophila S2 Gal4-RORgamma UAS-luciferase reporter, 20 h; Potency, µM (highest dose often 53.6 µM), for inactives: at the top dose activity change, negative = inhibition, most hits filed as inhibitors; hit rate 5.4% among 310,000; note: potency is the fitted concentration of half-maximal effect; nearly all actives have a fitted effect of over 60% in size
Target sequence (P51450 whole entry, looked up, the tested form may be a part): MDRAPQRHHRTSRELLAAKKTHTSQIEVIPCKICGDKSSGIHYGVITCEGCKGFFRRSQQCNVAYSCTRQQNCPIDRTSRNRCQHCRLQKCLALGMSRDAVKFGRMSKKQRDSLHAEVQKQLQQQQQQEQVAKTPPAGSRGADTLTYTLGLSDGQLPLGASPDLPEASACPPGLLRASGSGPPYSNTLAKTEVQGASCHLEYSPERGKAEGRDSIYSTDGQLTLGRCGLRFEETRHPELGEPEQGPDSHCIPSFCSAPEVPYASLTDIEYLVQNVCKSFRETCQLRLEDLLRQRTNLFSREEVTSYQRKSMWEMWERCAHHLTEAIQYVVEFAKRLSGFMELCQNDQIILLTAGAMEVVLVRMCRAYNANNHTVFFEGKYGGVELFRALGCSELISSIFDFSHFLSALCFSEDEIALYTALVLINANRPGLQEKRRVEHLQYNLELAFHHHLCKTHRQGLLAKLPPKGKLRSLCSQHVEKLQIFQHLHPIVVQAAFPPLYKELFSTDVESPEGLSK
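Schneider cells (Drosophila), stable Gal4 DBD–ROR gamma + UAS-luc; 1 hr cmpd preincubation; Cu2+ induction 700 uM final; 20 hr ambient; luminescence.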
ELG1 repair inh = ELG1-dependent DNA repair inhibition | AID 504467 | hit rate 2.3% among 330,000 | Potency, µM (highest dose often 46.1 µM), for the others: top-dose activity change, negative = inhibition, actives largely listed as inhibitors | HEK293T ELG1-luciferase reporter, luminescence, 16 h; DNA damage induced by 5-fluorouridine; note: potency is the fitted concentration of half-maximal effect; nearly all actives have a fitted effect of over 55% in size
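In this reporter screen, reduction of luminescence relative to DMSO vehicle indicated activity. Compounds and 5-fluorouridine were added together to 2,000 cells per well, incubated for 16 hr at 37 °C, then developed with ONE-Glo.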
DT40 TDP1 CPT = DT40-hTDP1 cell growth loss with CPT | chicken DT40 Tdp1-/-;hTDP1 cells + 20 nM CPT, ATP luminescence, 48 h | Potency, µM (highest dose often 46.2 µM), for the others: at the highest dose activity change, negative = growth inhibition, actives largely listed as inhibitors | hit rate 12% among 420,000 | AID 686979; note: potency is the fitted concentration of half-maximal effect; nearly all actives have a fitted effect of over 55% in size
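Cell growth measured by CellTiter-Glo luminescence after a minimum 48 h, 37 C compound exposure with 20 nM CPT in Tdp1-knockout DT40 cells stably expressing hTDP1, seeded 400/well; qHTS titration format.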
* hit, by the source's call; ? = inconclusive; · = no result shown; [ ] = another dose, or the depositor's remark. Shown are actives, neighbours in structure and some others; about 21% of the full set was active somewhere. Unless noted, calls come from the whole dose curve; as a rule, active = well fitted curve in the direction sought with a large enough effect; inconclusive = small, poorly fitted or top-dose-only effect, or another doubt; inactive = no such curve, though single readings can be large; an effect the other way counts as inactive or inconclusive. % is set by controls: 0 for no effect and ±100 for the full control effect.

SMILES	IL1B secr inh	TDP1 cell noCPT	Gal4-VP16 FLuc	RORgamma inh	ELG1 repair inh	DT40 TDP1 CPT
CN1c2ccsc2/C(=N/Nc2ccccc2)CS1(=O)=O	?	1.3µM*	?	?	?	4.1µM*
OCCNc1nc(Nc2ccccc2)nc2ccccc12	·	13µM*	-7%	-32%	-22%	10µM*
CC(C)CC(NC(=O)C1CCC(C)CC1)C(=O)NCc1ccccn1 (stereo not given)	14	?	3%	-3%	0%	-26%
CCN(CC)S(=O)(=O)c1ccc2nc(CCl)[nH]c2c1	-82*	?	-19%	-8%	-9%	26µM*
Brc1cc2c(cc1/C=N/Nc1nc(N3CCCC3)nc(N3CCOCC3)n1)OCO2	?	16µM*	0%	-16%	?	26µM*
COc1ccc(-c2cc(C(=O)N3CCCC3)c3ccccc3n2)cc1	0	6%	-6%	-12%	?	3%
O=[N+]([O-])c1cccc(/C=N/Nc2nc(N3CCCCC3)nc(N3CCCCC3)n2)c1	50	?	-2%	-8%	13%	?
Cc1c(C(=O)N2CCOCC2)cc(C(C)(C)C)n1-c1ccccc1	-2	21µM*	-2%	24%	-21%	?
COc1cc(C)c(CN2CCOc3ccc(C(O)c4cccnc4)cc3C2)cc1C (stereo not given)	·	18µM*	·	·	·	-5%[9.04 µM]
CCCC(=O)NC(=S)Nc1ccc(N2CCN(C(=O)c3cccs3)CC2)cc1	-85*	15µM*	?	7.9µM*	16µM*	16µM*
Cc1ccc(S(=O)(=O)Nc2ccccc2N2CCOCC2)cc1	64	?	-9%	26%	-12%	21µM*
COc1cc(-c2nc3oc4ccccc4c(=O)c3c(=O)n2Cc2ccco2)cc(OC)c1OC	?	21µM*	-2%	-29%	?	18µM*
COc1cccc(OC)c1C1=Nn2c(nnc2-c2ccccc2O)SC1	·	·	2%	?	·	·
CCOC(=O)c1cnc2nc(NCc3cccc(Br)c3)[nH]n2c1=O	·	-4%	·	·	·	-5%
CN1C(=O)Cc2cc(S(=O)(=O)CCC(=O)N3CCN(c4ccc(Cl)cc4)CC3)ccc21	·	15µM*	·	·	·	21µM*
COc1ccc(-c2onc(C)c2C)cc1S(=O)(=O)NCc1ccc(Br)cc1	·	13µM*	·	·	·	10µM*
CNC(=S)N1N=C(c2cccs2)CC1c1ccc(OC)cc1 (stereo not given)	?	-2%	-9%	20µM*	18%	-5%
COc1ccccc1CNC(=O)COc1ccccc1C(=O)c1cnn(-c2ccccc2)c1	-7	?	·	·	?	23µM*
COc1ccc(COC(=O)N/N=C2/C[C@@H](O)[C@@H](O)[C@@H]3[C@H]4C(=O)N(c5ccc(F)cc5F)C(=O)[C@@H]4CC[C@@H]23)cc1	·	·	2%[10 µM]	18%[10 µM]	·	·
Cc1ccc(Nc2nnc(SCC(=O)NCCN3C(=O)CSC3=O)s2)cc1	-19	5%	1%	-19%	?	-5%
CC(=O)N1CCN(S(=O)(=O)c2cccc(C(=O)NCCc3ccc(Cl)cc3)c2)CC1	2	-25%	·	·	4%	-19%
C#CCOCCOCCOCCNc1nc(N2CCOCC2)nc(N2CCN(C(=O)[C@H](Cc3cc4ccccc4[nH]3)n3cc([C@@H](N)C(C)CC)nn3)CC2)n1 (stereo not given in full)	?	-26%	-4%	23%	-8%	-7%
O=C(NC1CC1)c1ccc(NC(=O)C2CCCCC2)cc1	-12	-8%	·	·	·	5%
CCC(C)NC(=S)N(CCc1ccccc1)Cc1cc2cc(OC)c(OC)cc2[nH]c1=O (stereo not given)	?	18µM*	?	-45%	6.5µM*	?
CC(NC(=O)C12CC3CC(CC(C3)C1)C2)C(=O)NN=Cc1ccc([N+](=O)[O-])o1 (stereo not given)	?	?	·	·	-24%	?
NS(=O)(=O)c1ccc(CCNC(=O)COC(=O)Cc2ccc(Cl)cc2)cc1	23	4%	·	·	·	-16%
Cc1nn2c(NCC(C)C)c3c(nc2c1-c1ccccc1)CCC3	4	?	6%	?	-10%	-29%
